Laboratory results as given in PubChem BioAssay (EPA / NIEHS).
Results filed as inconclusive are left out. The source made the active and inactive calls. How the source made its calls, unless noted: active means hit-call score of the fitted dose curve at least 0.9, where 1 is the maximum; inconclusive means response in the unintended direction; inactive means score below 0.9.

Legend:
[1] = biological target: Cellular tumor antigen p53 (Homo sapiens) (UniProt P04637); test: TOX21_p53_BLA_p2_ratio: Tox21 HCT-116 p53 Agonism Beta-lactamase Assay, Ratio, Phase 2 (AID 2283592)
Outline: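 Readout: blue/green (460/530 nm) FRET emission ratio after 2 h CCF4-AM loading at room temperature, excitation 405 nm. HCT116 p53 bla cells, 16 h compound exposure at 37C, 5% CO2; agonist direction fitted against DMSO baseline.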

[2] = TOX21_p53_BLA_p3_viability: Viability Assessment in the Tox21 HCT-116 p53 Agonism Beta-lactamase Assay, Phase 3 (AID 2283593);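 further: cells exposed to compound for 16 h before reading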
Outline: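 Cellular ATP was quantified by CellTiter-Glo luminescence, read after 30 min at room temperature. Beforehand, HCT116 cells (4000/well) received compound 5 h post-seeding, 217-fold diluted from DMSO, then incubated 16 h at 37C.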

[3] = TOX21_p53_BLA_p5_viability: Viability Assessment in the Tox21 HCT-116 p53 Agonism Beta-lactamase Assay, Phase 5 (AID 2283600)
Outline: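 ATP luminescence (CellTiter-Glo, 30 min, RT) served as the viability read-out, with loss of signal indicating cytotoxicity. Compounds in DMSO were pinned at a 217-fold dilution onto 4000 cells/well and incubated 16 h, 37C.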

[4] = biological target: Cellular tumor antigen p53 (Homo sapiens) (UniProt P04637); test: TOX21_p53_BLA_p5_ratio: Tox21 HCT-116 p53 Agonism Beta-lactamase Assay, Ratio, Phase 5 (AID 2283599)
Outline: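 Beta-lactamase reporter ratio (blue 460 nm over green 530 nm, 405 nm excitation) after 2 h CCF4-AM loading, in HCT-116 cells exposed 16 h at 37 C to compounds pinned at 217-fold dilution. Increases relative to DMSO baseline scored.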

[5] = biological target: Cellular tumor antigen p53 (Homo sapiens) (UniProt P04637); test: TOX21_p53_BLA_p4_ratio: Tox21 HCT-116 p53 Agonism Beta-lactamase Assay, Ratio, Phase 4 (AID 2283601)
Outline: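 Signal is the blue/green (460nm/530nm) ratio of cleaved versus uncleaved CCF4-AM substrate, read after 2 h substrate loading. Cells were HCT116 carrying the p53-responsive beta-lactamase reporter, dosed 16 h at 37C, 5% CO2; CellTiter-Glo measured in parallel.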

[6] = TOX21_p53_BLA_p4_viability: Viability Assessment in the Tox21 HCT-116 p53 Agonism Beta-lactamase Assay, Phase 4 (AID 2283597);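 further: hits lower the luminescence signal meaning cytotoxicity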
Outline: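 ATP content by CellTiter-Glo luminescence, 30 min RT, read after the beta-lactamase ratio step. Cells: HCT116, 4000/well, compound added after 5 h, exposure 16 h at 37C. Signal loss = reduced viability.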

[7] = biological target: Cellular tumor antigen p53 (Homo sapiens) (UniProt P04637); test: TOX21_p53_BLA_p3_ratio: Tox21 HCT-116 p53 Agonism Beta-lactamase Assay, Ratio, Phase 3 (AID 2283596)
Outline: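 Cells were seeded at 4000/well, rested 5 h at 37C, then dosed with DMSO compound solutions (217-fold dilution) for 16 h. CCF4-AM substrate was loaded for 2 h at room temperature, and the 460/530 nm emission ratio was fitted for gain of signal versus DMSO.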

[8] = CCTE_Harrill_HTTr_Viability_MCF7: CCTE's 6-hour Cell Viability Assessment for the High-Throughput Transcriptomics (HTTr) Platform, in MCF-7 cells cultured in DMEM + 10% fetal bovine serum, Harrill Lab (AID 2284010; active means hit-call score of the fitted dose curve at least 0.9, where 1 is the maximum; inactive means score below 0.9)
Outline: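 PI exclusion, high-content imaging; 8-pt dilution series, 6 h exposure; bidirectional fit vs DMSO (neg. ctrl/baseline); gain of signal = loss of membrane integrity.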

[9] = biological target: Thyroid hormone receptor alpha (Rattus norvegicus) + Thyroid hormone receptor beta (Rattus norvegicus) (UniProt P18113+P63059); test: TOX21_TR_LUC_GH3_Antagonist_Followup: Tox21 GH3 Thyroid Hormone Receptor Antagonism Luciferase Follow-Up Assay (AID 2283942)
Outline: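 Loss of T3-driven (1.0 nM final) reporter activity in GH3 cells was read by ONE-Glo luminescence after 24 h incubation at 37C; 15-point compound series spanned 92 uM to 5nM final, 1,500 cells/well.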

THRA (gene 7067) = THRA (gene 7067) (UniProt P10827); test: TOX21_TRA_COA_Antagonist_Followup_ratio: Tox21 Thyroid Hormone Receptor alpha Antagonism through Coactivator Recruitment Follow-Up Assay, Ratio (AID 2283953)
Outline: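 We measured antagonism of T3-type coactivator recruitment using a TR-FRET ratio (emission 520 and 495 nm) between a Tb-labelled anti-GST antibody on TRα LBD (2.5 nM) and SRC-2 peptide (200 nM). Activity was scaled between DMSO and T3 wells.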

[10] = TOX21_TRB_BLA_Antagonist_Followup_viability: Viability Assessment in the Tox21 Thyroid Hormone Receptor beta Antagonism Beta-lactamase (BLA) Follow-Up Assay (AID 2283961)
Outline: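 Viability read as CellTiter-Glo ATP luminescence (loss of signal = cytotoxicity) in the same plates as the TRβ-bla readout. TRβ-LBD/GAL4 UAS-bla HEK293T cells were exposed to compounds, 11 concentrations in triplicate, for 18 h at 37C/5% CO2.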

THRB (gene 7068) = THRB (gene 7068) (UniProt P10828); test: TOX21_TRB_COA_Antagonist_Followup_ratio: Tox21 Thyroid Hormone Receptor beta Antagonism through Coactivator Recruitment Follow-Up Assay, Ratio (AID 2283967)
Outline: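 Coactivator recruitment to the GST-tagged TRb ligand-binding domain (5.0 nM) was read as the 520/495 nm TR-FRET ratio, using 200 nM fluorescein SRC-2 peptide and 2 nM terbium anti-GST. Scaled between DMSO and T3 wells; loss of signal fitted.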

[11] = biological target: Retinoic acid receptor RXR-alpha (Homo sapiens) (UniProt P19793); test: TOX21_TR_RXR_BLA_Antagonist_Followup_ratio: Tox21 Thyroid Hormone Receptor beta Retinoid X Receptor alpha (RXRa) Antagonism Beta-lactamase (BLA) Follow-Up Assay, Ratio (AID 2283972)
Outline: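 Beta-lactamase reporter readout as cleaved/uncleaved substrate ratio (460:530 nm) after 2 h substrate loading at room temperature. GAL4-RXRa bla HEK293T cells were exposed 16 h at 37C to 11-point compound series; loss of signal scored against DMSO baseline.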

[12] = TOX21_TR_RXR_BLA_Antagonist_Followup_viability: Viability Assessment in the Tox21 Thyroid Hormone Receptor beta Retinoid X Receptor alpha (RXRa) Antagonism Beta-lactamase (BLA) Follow-Up Assay (AID 2283979)
Outline: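 Follow-up compounds (11 concentrations, triplicate) were incubated 16 h at 37C/5% CO2 with HEK293T RXRa-bla cells seeded at 2,500/well in charcoal-stripped-serum medium. ATP content by CellTiter-Glo luminescence gave viability; curves fitted in both directions against DMSO.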

Measured: outcome

Sequence of Cellular tumor antigen p53 (Homo sapiens) (P04637 whole entry, looked up): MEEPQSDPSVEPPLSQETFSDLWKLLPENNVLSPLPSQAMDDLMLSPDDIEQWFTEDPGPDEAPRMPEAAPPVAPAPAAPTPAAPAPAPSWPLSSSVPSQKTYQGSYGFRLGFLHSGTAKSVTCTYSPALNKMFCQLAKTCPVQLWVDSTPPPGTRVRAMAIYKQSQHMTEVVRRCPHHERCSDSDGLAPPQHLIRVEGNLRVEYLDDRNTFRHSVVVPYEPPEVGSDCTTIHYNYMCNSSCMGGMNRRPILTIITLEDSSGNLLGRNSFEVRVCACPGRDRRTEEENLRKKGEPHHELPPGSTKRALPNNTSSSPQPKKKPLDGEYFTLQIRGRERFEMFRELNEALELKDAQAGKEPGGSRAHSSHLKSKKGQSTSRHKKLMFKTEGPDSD
Sequence of Retinoic acid receptor RXR-alpha (Homo sapiens) (P19793 whole entry, looked up, the tested form may be a part): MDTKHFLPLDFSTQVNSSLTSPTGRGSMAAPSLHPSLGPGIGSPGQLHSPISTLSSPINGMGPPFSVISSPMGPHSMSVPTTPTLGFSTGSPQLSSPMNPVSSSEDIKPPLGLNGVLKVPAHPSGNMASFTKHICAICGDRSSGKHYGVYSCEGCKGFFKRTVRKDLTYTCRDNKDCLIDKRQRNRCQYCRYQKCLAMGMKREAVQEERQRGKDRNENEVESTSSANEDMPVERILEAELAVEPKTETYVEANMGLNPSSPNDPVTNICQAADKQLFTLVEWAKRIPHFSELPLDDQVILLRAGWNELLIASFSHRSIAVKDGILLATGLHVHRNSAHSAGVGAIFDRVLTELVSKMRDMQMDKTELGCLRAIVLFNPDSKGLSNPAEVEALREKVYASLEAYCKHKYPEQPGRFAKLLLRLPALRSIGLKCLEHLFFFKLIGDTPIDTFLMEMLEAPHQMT
Sequence of THRB (gene 7068) (P10828 whole entry, looked up, the tested form may be a part): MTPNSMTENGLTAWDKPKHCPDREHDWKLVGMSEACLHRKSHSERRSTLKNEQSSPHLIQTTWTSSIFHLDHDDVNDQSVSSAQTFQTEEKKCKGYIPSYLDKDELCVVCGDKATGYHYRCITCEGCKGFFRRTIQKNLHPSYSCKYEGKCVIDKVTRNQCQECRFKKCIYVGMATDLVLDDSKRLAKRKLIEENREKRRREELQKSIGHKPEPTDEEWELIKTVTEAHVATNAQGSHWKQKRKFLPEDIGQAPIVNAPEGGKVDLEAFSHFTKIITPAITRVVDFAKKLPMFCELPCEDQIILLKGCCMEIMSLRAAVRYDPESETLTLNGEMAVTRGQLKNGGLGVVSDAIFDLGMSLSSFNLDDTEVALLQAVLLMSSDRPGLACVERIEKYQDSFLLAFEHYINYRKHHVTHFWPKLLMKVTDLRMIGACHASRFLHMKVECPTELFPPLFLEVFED
Sequence of THRA (gene 7067) (P10827 whole entry, looked up, the tested form may be a part): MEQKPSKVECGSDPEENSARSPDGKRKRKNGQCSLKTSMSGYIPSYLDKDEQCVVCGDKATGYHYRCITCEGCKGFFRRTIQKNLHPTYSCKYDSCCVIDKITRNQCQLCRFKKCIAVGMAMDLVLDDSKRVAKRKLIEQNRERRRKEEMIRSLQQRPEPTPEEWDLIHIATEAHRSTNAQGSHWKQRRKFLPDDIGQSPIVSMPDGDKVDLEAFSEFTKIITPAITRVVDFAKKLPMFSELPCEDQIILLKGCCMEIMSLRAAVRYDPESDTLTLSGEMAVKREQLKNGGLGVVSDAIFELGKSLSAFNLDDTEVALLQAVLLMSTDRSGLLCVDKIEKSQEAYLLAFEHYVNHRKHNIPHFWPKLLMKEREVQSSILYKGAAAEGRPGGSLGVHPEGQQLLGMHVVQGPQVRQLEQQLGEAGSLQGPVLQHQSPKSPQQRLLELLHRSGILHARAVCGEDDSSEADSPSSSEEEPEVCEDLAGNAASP

CCCCCCCC/C=C\CCCCCCCC(=O)OCCCC
inactive: [1] | [2] | [3]

Oc1ccc(C(O)CNCCCCCCNCC(O)c2ccc(O)c(O)c2)cc1O (stereo unspecified)
inactive: [1] | [2] | [4] | [3]

CCCCc1ncc(/C=C(\Cc2cccs2)C(=O)O)n1Cc1ccc(C(=O)O)cc1
inactive: [1] | [2] | [4] | [5]

COc1ccc(-c2cc(=O)c3c(O)cc(O[C@@H]4O[C@H](CO[C@@H]5O[C@@H](C)[C@H](O)[C@@H](O)[C@H]5O)[C@@H](O)[C@H](O)[C@H]4O)cc3o2)cc1O
inactive: [1] | [2] | [3] | [5]

FC(F)(F)c1ccccc1-n1ccnc1
inactive: [1] | [2] | [4] | [3]

C[C@@H](c1ncncc1F)[C@](O)(Cn1cncn1)c1ccc(F)cc1F
inactive: [1] | [2] | [6] | [3]

CO/N=C(\C(=O)N[C@@H]1C(=O)N2C(C(=O)O)=C(C[N+]3(C)CCCC3)CS[C@H]12)c1csc(N)n1
inactive: [1] | [7]

CC(C)C(=O)OCC(C)(C)C(O)C(C)C (stereo unspecified)
inactive: [1] | [2] | [4] | [3] | [5]

CC(C)(C)NSc1nc2ccccc2s1
inactive: [1] | [2] | [6] | [3] | [5]

CC(N)CN (stereo unspecified)
inactive: [1] | [2] | [4]

CC(=O)OCC1=C(C(=O)O)N2C(=O)[C@@H](NC(=O)Cc3ccccc3)[C@H]2SC1
inactive: [1] | [2] | [6] | [5]

CCN(CCO)CCCC(C)Nc1ccnc2cc(Cl)ccc12 (stereo unspecified)
inactive: [1] | [2] | [4] | [3] | [5]

CCOCCC(=O)OCC
inactive: [1] | [2] | [5]

CCN1CCCC1CNC(=O)c1cc(S(N)(=O)=O)ccc1OC (stereo unspecified)
inactive: [1] | [2] | [4] | [3] | [5] | [8]

COc1cc(C(=O)N2CCCCCCC2)cc(OC)c1OC
inactive: [1] | [2] | [6] | [3] | [5]

CNC(=O)c1ccccc1
inactive: [1] | [2] | [5]

COc1cc(C(=O)NC2CCCNC2)cc(OC)c1OC (stereo unspecified)
not listed: [2] | [3] | [8]
inactive: all other assays above

Cc1ccc(O)c(N)c1
inactive: [1] | [7] | [6] | [4] | [3] | [5]

COc1cc2c(cc1OC)[C@@H](c1ccccc1)CN(C)CC2
inactive: [1] | [7] | [6] | [4] | [5]

CC(=O)O[C@H]1CC[C@@]2(C)C(=CC[C@@H]3[C@@H]2CC[C@]2(C)C(c4cccnc4)=CC[C@@H]32)C1
inactive: [1] | [7] | [6] | [4] | [5]
